Active and inactive are the calls of the source. Rule for the calls: active = hit-call score of the fitted dose curve at least 0.9, where 1 is the maximum; inactive = score below 0.9.
What was measured:
[1] = target: Transcription factor E2F1 (Homo sapiens) (UniProt Q01094); assay: ATG_E2F_CIS: Attagene CIS-FACTORIAL HepG2 Assay for human E2F Transcription Factor 1 (AID 2282935); conditions: HepG2 Attagene cis-reporter, E2F reporter RNA transcripts; actives raise or lower the signal
Summary of the method: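 Gain or loss of reporter transcript, fitted against DMSO, reflects E2F1-driven transcription. Transiently transfected HepG2 dosed 24 h before RNA isolation. Quantified by fluorescent RT-PCR products separated by capillary electrophoresis.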

[2] = ATG_E_Box_CIS: Attagene CIS-FACTORIAL HepG2 Assay for human Enhancer Box (E-box) (AID 2282936); conditions: HepG2 E-box cis-reporter transcription, actives raise or lower the signal
Summary of the method: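 E-box-driven reporter transcripts measured in transiently transfected HepG2 after 24 h exposure: RNA reverse-transcribed, PCR-amplified, fluorescently labelled, digested and resolved by capillary electrophoresis. Gain or loss relative to DMSO.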

[3] = ATG_M_61_CIS: Attagene CIS-FACTORIAL HepG2 Assay for M61 Transcription Factor (Internal Marker) (AID 2282937); conditions: HepG2 Attagene CIS-FACTORIAL M61 internal marker reporter; actives raise or lower the signal
Summary of the method: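 HepG2 cells transiently transfected with cis-element-driven multiple reporter transcription units, dosed for 24 h. Reporter mRNA measured by RT-PCR, 6-FAM primer-extension labelling, HpaI digestion and capillary electrophoresis; bidirectional fit versus DMSO baseline.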

[4] = ATG_EGR_CIS: Attagene CIS-FACTORIAL HepG2 Assay for human Early Growth Response 1 (EGR1) (AID 2282938); conditions: HepG2 Attagene CIS-FACTORIAL EGR reporter mRNA; actives raise or lower the signal
Summary of the method: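 HepG2 cells transiently transfected with cis-promoter-driven multiplexed reporter transcription units; reporter mRNA measured 24 h after compound dosing by RT-PCR, 6-FAM primer extension, HpaI digestion and capillary electrophoresis. Bidirectional fit versus DMSO baseline.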

[5] = ATG_ERE_CIS: Attagene CIS-FACTORIAL HepG2 Assay for Estrogen Response Element (ERE) (AID 2282940); conditions: HepG2 ERE cis-reporter, Attagene RNA transcript; actives raise or lower the signal
Summary of the method: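 After a 24 h chemical treatment, RNA from reporter-transfected HepG2 cells is reverse-transcribed, PCR-amplified and fluorescently labelled. Fragments separated by capillary electrophoresis give reporter signal; DMSO serves as negative control.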

[6] = ATG_Ets_CIS: Attagene CIS-FACTORIAL HepG2 Assay for human Erythroblast Transformation Specific (ETS) (AID 2282941); conditions: HepG2 ETS cis-reporter transcription, actives raise or lower the signal
Summary of the method: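 Bidirectional fit versus DMSO of reporter mRNA signal, detected by RT-PCR and capillary electrophoresis in HepG2 cells transiently transfected with cis-element reporters and dosed 24 h.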

[7] = target: Hepatocyte nuclear factor 3-beta (Homo sapiens) (UniProt Q9Y261); assay: ATG_FoxA2_CIS: Attagene CIS-FACTORIAL HepG2 Assay for human Forkhead box A2 (FOXA2) (AID 2282942); conditions: HepG2 cis-reporter transcription factor activity, 24 h; actives raise or lower the signal
Hepatocyte nuclear factor 3-beta (Homo sapiens), sequence (Q9Y261 whole entry, looked up): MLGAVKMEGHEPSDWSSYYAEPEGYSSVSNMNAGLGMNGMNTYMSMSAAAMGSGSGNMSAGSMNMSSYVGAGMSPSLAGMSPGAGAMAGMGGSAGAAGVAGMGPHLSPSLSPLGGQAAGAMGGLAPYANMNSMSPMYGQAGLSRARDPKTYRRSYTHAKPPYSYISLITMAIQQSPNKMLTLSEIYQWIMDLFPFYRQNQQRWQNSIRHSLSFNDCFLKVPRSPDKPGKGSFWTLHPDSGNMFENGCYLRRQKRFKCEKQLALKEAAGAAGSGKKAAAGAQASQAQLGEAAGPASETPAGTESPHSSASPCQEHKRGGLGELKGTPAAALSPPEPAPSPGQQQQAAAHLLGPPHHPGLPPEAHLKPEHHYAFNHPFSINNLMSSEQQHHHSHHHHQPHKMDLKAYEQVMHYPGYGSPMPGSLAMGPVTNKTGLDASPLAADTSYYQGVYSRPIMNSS
Summary of the method: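 HepG2 cells transiently transfected with multiple cis-regulated reporter transcription units, dosed for 24 h. Reporter mRNA measured by RT-PCR, 6-FAM labelling, HpaI digestion and capillary electrophoresis; bidirectional fitting against DMSO baseline.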

[8] = ATG_FoxO_CIS: Attagene CIS-FACTORIAL HepG2 Assay for human Forkhead box O (FoxO) (AID 2282943); conditions: HepG2 Attagene cis-reporter, FoxO element, mRNA; actives raise or lower the signal
Summary of the method: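 HepG2, transient MRTU transfection (cis element, endogenous TFs). Dose 24 h. TriZol RNA → oligo(dT) RT → PCR → 6-FAM primer extension → HpaI cut → CE. Gain/loss vs DMSO.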

[9] = ATG_GATA_CIS: Attagene CIS-FACTORIAL HepG2 Assay for human GATA Binding Protein (AID 2282944); conditions: HepG2 GATA cis-element reporter, Attagene multiplex mRNA; actives raise or lower the signal
Summary of the method: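 Cells: HepG2, transiently transfected with cis-regulated reporter transcription units. Exposure: 24 h. Detection: RT-PCR plus capillary electrophoresis of FAM-labeled fragments. Analysis: bidirectional, DMSO as baseline.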

[10] = ATG_GLI_CIS: Attagene CIS-FACTORIAL HepG2 Assay for human Zinc Finger Protein GLI1 (AID 2282945); conditions: HepG2, Attagene cis-factorial reporter mRNA, GLI element; actives raise or lower the signal
Summary of the method: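 Bidirectional curve fits relative to DMSO, using reporter mRNA levels from RT-PCR plus capillary electrophoresis. Cells were HepG2 transiently carrying cis-regulated reporter constructs, harvested 24 h after dosing.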

[11] = target: Bile acid receptor (Homo sapiens) (UniProt Q96RI1); assay: ATG_IR1_CIS: Attagene CIS-FACTORIAL HepG2 Assay for human Nuclear Receptor Subfamily 1 Group H Member 4 (NR1H4), IR1 submotif (AID 2282946); conditions: IR1 reporter transcription, actives raise or lower the signal
Bile acid receptor (Homo sapiens), sequence (Q96RI1 whole entry, looked up): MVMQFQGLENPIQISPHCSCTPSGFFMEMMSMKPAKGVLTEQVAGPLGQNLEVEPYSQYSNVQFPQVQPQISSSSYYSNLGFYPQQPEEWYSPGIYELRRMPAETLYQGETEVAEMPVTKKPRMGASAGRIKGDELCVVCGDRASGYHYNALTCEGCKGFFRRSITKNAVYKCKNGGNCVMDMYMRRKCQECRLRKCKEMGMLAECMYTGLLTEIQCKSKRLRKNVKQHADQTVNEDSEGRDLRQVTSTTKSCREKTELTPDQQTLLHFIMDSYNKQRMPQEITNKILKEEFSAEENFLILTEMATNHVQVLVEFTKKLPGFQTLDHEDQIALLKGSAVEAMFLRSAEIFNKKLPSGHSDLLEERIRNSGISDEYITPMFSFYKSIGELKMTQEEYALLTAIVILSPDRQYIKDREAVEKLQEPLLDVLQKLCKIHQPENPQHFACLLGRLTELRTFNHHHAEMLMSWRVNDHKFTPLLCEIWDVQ
Summary of the method: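 HepG2 cells transiently transfected with multiplexed cis-element reporter units read endogenous transcription factor activity. After 24 h compound exposure, reporter mRNA was quantified by RT-PCR, fluorescent labelling, HpaI digestion and capillary electrophoresis; bidirectional fitting versus DMSO baseline.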

[12] = ATG_GRE_CIS: Attagene CIS-FACTORIAL HepG2 Assay for human Glucocorticoid Response Elements (GRE) (AID 2282947); conditions: HepG2 GRE cis-reporter, Attagene multiplex mRNA; actives raise or lower the signal
Summary of the method: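 Reporter transcripts read by RT-PCR with capillary electrophoresis fluorescence after a 24 h chemical exposure of HepG2 cells transiently transfected with multiple cis-element reporter units. Gain or loss fitted against DMSO.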

[13] = ATG_ISRE_CIS: Attagene CIS-FACTORIAL HepG2 Assay for human Interferon Regulatory Factor 1 (IRF1) binding to an Interferon-Stimulated Response Element (ISRE) (AID 2282948); conditions: HepG2 ISRE cis-reporter (Attagene), mRNA transcription readout; actives raise or lower the signal
Summary of the method: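 Uses HepG2 liver cells transfected with cis-regulated reporters and measures mRNA 24 h post-dosing through RT-PCR, primer-extension labelling and capillary electrophoresis, with DMSO as negative control.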

[14] = ATG_M_32_CIS: Attagene CIS-FACTORIAL HepG2 Assay for M32 Transcription Factor (Internal Marker) (AID 2282949); conditions: HepG2 Attagene cis-factorial M32 reporter, mRNA; actives raise or lower the signal;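 note: background control marker of the multiplexed CIS panel rather than a real target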
Summary of the method: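 HepG2 human liver cells transiently transfected with cis-promoter-driven multiple reporter transcription units, dosed 24 h. Reporter mRNA quantified by RT-PCR, FAM-labelled primer extension, HpaI digest and capillary electrophoresis; bidirectional fit versus DMSO baseline.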

[15] = ATG_M_06_CIS: Attagene CIS-FACTORIAL HepG2 Assay for M06 Transcription Factor (Internal Marker) (AID 2282950); conditions: HepG2 Attagene CIS-FACTORIAL M06 internal marker reporter; actives raise or lower the signal
Summary of the method: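 Measured 24 h post-dosing in transiently transfected HepG2 cells, this internal-marker endpoint reports reporter mRNA via RT-PCR with fluorescent primer extension and capillary electrophoresis. DMSO served as negative control and baseline for bidirectional fitting.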

[16] = target: Hypoxia-inducible factor 1-alpha (Homo sapiens) (UniProt Q16665); assay: ATG_HIF1a_CIS: Attagene CIS-FACTORIAL HepG2 Assay for human Hypoxia Inducible Factor 1 (HIF1A) (AID 2282951); conditions: HepG2 Attagene cis-factorial HIF1a reporter transcription; actives raise or lower the signal
Hypoxia-inducible factor 1-alpha (Homo sapiens), sequence (Q16665 whole entry, looked up): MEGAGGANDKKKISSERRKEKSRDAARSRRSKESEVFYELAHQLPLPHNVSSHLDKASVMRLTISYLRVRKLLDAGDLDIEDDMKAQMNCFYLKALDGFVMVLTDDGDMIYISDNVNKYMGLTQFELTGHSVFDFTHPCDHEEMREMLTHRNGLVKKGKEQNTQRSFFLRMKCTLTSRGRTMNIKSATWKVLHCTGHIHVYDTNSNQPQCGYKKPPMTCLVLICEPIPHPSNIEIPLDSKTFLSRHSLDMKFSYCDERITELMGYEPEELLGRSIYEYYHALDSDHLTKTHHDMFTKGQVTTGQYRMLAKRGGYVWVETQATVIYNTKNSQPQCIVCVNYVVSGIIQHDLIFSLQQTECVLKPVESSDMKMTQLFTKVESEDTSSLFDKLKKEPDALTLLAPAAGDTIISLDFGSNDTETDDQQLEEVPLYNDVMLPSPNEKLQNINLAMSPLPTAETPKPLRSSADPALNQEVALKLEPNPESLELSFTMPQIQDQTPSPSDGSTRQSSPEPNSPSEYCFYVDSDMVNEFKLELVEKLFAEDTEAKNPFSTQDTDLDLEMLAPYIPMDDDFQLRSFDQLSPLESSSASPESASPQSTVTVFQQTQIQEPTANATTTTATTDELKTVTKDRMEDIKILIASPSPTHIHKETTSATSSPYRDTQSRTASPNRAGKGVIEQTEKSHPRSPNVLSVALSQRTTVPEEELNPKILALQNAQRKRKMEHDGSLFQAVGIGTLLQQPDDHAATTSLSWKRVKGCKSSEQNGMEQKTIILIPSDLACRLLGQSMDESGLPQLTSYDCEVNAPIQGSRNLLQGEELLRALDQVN
Summary of the method: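 HepG2 cells transiently transfected with multiplexed cis-promoter reporter units; reporter mRNA read 24 h after dosing by RT-PCR, 6-FAM primer-extension labelling, HpaI digestion and capillary electrophoresis. Bidirectional fit versus DMSO baseline.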

[17] = target: Hepatocyte nuclear factor 6 (Homo sapiens) (UniProt Q9UBC0); assay: ATG_HNF6_CIS: Attagene CIS-FACTORIAL HepG2 Assay for human Hepatocyte Nuclear Factor 6 (HNF6) (AID 2282952); conditions: HepG2 Attagene cis-factorial HNF6 reporter transcription; actives raise or lower the signal
Hepatocyte nuclear factor 6 (Homo sapiens), sequence (Q9UBC0 whole entry, looked up): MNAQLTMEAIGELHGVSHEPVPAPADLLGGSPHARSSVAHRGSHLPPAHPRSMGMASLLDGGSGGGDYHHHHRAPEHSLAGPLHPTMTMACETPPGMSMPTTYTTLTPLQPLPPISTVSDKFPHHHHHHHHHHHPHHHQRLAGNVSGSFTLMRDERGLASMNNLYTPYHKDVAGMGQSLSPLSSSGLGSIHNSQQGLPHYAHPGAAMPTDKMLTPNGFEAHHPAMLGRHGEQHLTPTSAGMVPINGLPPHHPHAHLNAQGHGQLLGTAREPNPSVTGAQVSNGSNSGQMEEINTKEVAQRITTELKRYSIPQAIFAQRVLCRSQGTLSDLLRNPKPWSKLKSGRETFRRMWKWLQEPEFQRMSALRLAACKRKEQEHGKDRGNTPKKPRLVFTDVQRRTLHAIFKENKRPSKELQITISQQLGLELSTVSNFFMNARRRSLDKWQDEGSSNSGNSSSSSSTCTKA
Summary of the method: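 Endogenous transcription factor activity in human HepG2 liver cells was captured through cis-regulated reporter constructs. After 24 h treatment, reporter mRNA was measured by RT-PCR with capillary electrophoresis, and activity was fitted in both directions relative to DMSO.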

[18] = ATG_MRE_CIS: Attagene CIS-FACTORIAL HepG2 Assay for human Metal Responsive Element (MRE) (AID 2282954); conditions: HepG2 MRE cis-reporter transcription, Attagene multiplex; actives raise or lower the signal
Summary of the method: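 Endogenous MRE-dependent transcription read as reporter mRNA in transiently transfected human HepG2 cells at 24 h. RNA reverse-transcribed, PCR-amplified, labelled and resolved by capillary electrophoresis; gain or loss relative to DMSO.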

[19] = target: Heat shock factor protein 1 (Homo sapiens) (UniProt Q00613); assay: ATG_HSE_CIS: Attagene CIS-FACTORIAL HepG2 Assay for human Heat Shock Transcription Factor 1 (HSE) (AID 2282953); conditions: HepG2 HSE cis-reporter, Attagene RNA transcription; actives raise or lower the signal
Heat shock factor protein 1 (Homo sapiens), sequence (Q00613 whole entry, looked up): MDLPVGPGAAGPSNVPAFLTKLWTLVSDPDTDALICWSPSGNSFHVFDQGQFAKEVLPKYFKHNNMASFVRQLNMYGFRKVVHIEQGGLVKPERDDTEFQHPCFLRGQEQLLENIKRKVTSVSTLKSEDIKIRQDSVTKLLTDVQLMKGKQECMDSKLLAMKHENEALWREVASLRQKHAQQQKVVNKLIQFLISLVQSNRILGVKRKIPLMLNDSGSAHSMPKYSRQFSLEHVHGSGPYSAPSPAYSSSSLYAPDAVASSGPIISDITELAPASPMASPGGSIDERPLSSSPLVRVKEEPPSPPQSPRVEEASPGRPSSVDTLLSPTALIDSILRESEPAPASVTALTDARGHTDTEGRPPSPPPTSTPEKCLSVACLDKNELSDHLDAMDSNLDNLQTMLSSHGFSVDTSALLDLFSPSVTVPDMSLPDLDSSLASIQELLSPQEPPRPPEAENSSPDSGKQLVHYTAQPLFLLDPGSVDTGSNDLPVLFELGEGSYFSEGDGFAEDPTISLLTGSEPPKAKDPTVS
Summary of the method: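 Reporter mRNA induction in HepG2 is measured 24 h after dosing, using transiently transfected multiplexed cis-regulated reporter units. Signal comes from capillary electrophoresis of labelled RT-PCR products, with DMSO as negative control.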

Measured: AC50

Transcription factor E2F1 (Homo sapiens), sequence (Q01094 whole entry, looked up): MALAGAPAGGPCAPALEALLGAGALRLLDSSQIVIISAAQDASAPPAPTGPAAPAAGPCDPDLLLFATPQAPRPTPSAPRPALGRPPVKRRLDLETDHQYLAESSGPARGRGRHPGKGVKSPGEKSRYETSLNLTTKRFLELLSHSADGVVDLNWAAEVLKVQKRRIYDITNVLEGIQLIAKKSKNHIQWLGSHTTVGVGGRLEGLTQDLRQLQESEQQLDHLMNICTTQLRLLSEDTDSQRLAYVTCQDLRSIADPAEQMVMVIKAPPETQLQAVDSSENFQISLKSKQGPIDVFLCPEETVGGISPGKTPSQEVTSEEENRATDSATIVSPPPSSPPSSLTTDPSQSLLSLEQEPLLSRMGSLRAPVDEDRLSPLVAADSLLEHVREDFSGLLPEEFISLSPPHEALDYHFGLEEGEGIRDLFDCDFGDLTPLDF

N#Cc1c(-c2ccc(Cl)cc2)[nH]c(C(F)(F)F)c1Br
active: [6] 19.8 µM | [13] 1 µM | [18] 0.956 µM
not listed: [19]
inactive: all other assays above

CC(C)(C)c1ccc(O)cc1
active: [5] 3.14 µM | [16] 76.7 µM | [18] 164 µM
not listed: [9] | [11] | [12] | [17]
inactive: all other assays above

CCCCc1ccc(O)cc1
active: [5] 7.43 µM | [16] 164 µM | [19] 139 µM
not listed: [9]
inactive: all other assays above

CCCCc1ccccc1
active: [16] 59.2 µM
not listed: [19]
inactive: all other assays above

CCOP(=S)(OCC)SCSc1ccc(Cl)cc1
active: [5] 4.21 µM
not listed: [9] | [19]
inactive: all other assays above

CN(C)C(=O)Cl
not listed: [11]
inactive: all other assays above

CCCCCCCc1ccc(O)cc1
active: [5] 3.89 µM [middle of 4 runs]
not listed: [11]
inactive: all other assays above

O=C(O)C(F)(F)C(F)(F)C(=O)O
inactive: all assays above

From PubChem BioAssay (EPA / NIEHS)
